Results filed as inconclusive are left out. More than one record can exist for a structure, and the calls need not agree. Calls of active or inactive are those of the source. How the source made its calls, unless noted: active means hit-call score of the fitted dose curve at least 0.9, where 1 is the maximum; inconclusive means response in the unintended direction; inactive means score below 0.9.
Tests used:
[1] = biological target: Estrogen receptor (Homo sapiens) (UniProt P03372); test: OT_ERa_GFPERaERE_0120: Odyssey Thera (OT) 2-hour HeLa Transcription Induction Assay for Estrogen Receptor (AID 2283382)
Estrogen receptor (Homo sapiens), sequence (P03372 whole entry, looked up): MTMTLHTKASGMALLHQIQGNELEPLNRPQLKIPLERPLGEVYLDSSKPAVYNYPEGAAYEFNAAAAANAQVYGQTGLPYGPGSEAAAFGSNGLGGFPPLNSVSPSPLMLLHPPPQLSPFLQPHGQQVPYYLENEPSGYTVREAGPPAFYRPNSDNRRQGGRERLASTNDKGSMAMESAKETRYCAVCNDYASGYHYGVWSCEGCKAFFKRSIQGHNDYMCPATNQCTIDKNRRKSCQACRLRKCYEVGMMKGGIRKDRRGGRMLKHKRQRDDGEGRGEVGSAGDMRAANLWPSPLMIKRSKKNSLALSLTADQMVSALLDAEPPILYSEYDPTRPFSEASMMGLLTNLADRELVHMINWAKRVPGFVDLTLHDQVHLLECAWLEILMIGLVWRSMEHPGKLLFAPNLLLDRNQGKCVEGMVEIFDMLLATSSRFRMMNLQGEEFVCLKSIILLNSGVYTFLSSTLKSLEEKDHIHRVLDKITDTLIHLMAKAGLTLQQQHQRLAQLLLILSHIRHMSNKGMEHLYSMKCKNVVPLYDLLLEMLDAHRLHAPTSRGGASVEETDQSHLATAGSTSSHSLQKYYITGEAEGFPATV
Outline: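 Fluorescence microscopy read-out: inducible fluorescent protein reporter in HeLa cells, imaged 2 h post-dose. Signal increase over DMSO negative control fitted as single primary endpoint via high content image analysis.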

[2] = biological target: Bile acid receptor (Homo sapiens) (UniProt Q96RI1); test: OT_FXR_FXRSRC1_0480: Odyssey Thera (OT) 8-hour HEK293T Protein-Complementation Assay for Farnesoid X receptor/SRC-1 Co-activator (AID 2283383)
Bile acid receptor (Homo sapiens), sequence (Q96RI1 whole entry, looked up, the tested form may be a part): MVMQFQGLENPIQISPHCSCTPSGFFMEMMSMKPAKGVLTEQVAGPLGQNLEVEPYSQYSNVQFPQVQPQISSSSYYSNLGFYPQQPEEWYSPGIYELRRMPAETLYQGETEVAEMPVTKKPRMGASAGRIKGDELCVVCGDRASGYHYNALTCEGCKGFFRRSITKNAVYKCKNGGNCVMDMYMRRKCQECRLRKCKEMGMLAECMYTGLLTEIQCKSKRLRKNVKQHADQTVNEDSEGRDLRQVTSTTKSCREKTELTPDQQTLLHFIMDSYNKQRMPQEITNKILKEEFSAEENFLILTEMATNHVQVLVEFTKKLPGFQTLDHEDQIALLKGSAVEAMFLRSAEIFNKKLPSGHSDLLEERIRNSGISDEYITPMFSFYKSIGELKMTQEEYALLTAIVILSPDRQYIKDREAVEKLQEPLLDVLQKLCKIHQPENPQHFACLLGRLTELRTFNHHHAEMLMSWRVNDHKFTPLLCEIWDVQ
Outline: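 Fluorescence intensity read-out, 8 h post-dose, HEK293T protein-fragment complementation; FXR bait and SRC-1 prey each linked to reporter fragments. Activity scored as signal increase over DMSO negative control.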

[3] = biological target: Bile acid receptor (Homo sapiens) (UniProt Q96RI1); test: OT_FXR_FXRSRC1_1440: Odyssey Thera (OT) 24-hour HEK293T Protein-Complementation Assay for Farnesoid X receptor/SRC-1 Co-activator (AID 2283384)
Outline: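 Fluorescence readout, 24 h post-dose, HEK293T; FXR and SRC-1 fused to complementary reporter fragments, association reconstitutes signal. Positive-direction fit vs DMSO baseline.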

[4] = biological target: Retinoic acid receptor RXR-alpha (Homo sapiens) (UniProt P19793); test: OT_NURR1_NURR1RXRa_0480: Odyssey Thera (OT) 8-hour HEK293T Protein Complementation Assay for Nurr1/retinoid X receptor (RXR) (AID 2283385)
Retinoic acid receptor RXR-alpha (Homo sapiens), sequence (P19793 whole entry, looked up, the tested form may be a part): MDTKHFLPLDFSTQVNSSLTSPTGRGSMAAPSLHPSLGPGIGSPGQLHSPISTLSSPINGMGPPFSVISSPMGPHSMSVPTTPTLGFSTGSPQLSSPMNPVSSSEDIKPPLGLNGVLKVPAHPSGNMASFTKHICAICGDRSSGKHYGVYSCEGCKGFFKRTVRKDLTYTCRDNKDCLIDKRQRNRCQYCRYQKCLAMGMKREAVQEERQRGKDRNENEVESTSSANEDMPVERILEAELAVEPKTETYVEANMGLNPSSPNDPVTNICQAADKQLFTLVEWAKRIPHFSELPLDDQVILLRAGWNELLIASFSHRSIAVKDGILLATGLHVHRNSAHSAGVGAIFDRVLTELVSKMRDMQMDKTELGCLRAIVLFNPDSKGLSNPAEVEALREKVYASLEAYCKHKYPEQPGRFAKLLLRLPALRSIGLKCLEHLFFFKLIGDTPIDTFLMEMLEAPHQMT
Outline: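 Read-out: fluorescence from protein-fragment complementation between Nurr1 and RXRα in human HEK293T cells, 8 h after dosing. DMSO served as negative control; increased signal counted as activity.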

[5] = biological target: Retinoic acid receptor RXR-alpha (Homo sapiens) (UniProt P19793); test: OT_NURR1_NURR1RXRa_1440: Odyssey Thera (OT) 24-hour HEK293T Protein Complementation Assay for Nurr1/retinoid X receptor (RXR) (AID 2283386)
Outline: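 Fluorescence PCA read-out; HEK293T; 24 h post-dose; bait/prey fused to reporter fragments; gain-of-signal fit vs DMSO negative control.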

[6] = biological target: Peroxisome proliferator-activated receptor gamma (Homo sapiens) (UniProt P37231); test: OT_PPARg_PPARgSRC1_0480: Odyssey Thera (OT) 8-hour Protein-Complementation Assay for Peroxisome Proliferator-activated Receptor Gamma / SRC-1 Co-activator (AID 2283387);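 further: nuclear to cytoplasmic split Venus YFP fluorescence ratio reporting PPARg SRC-1 interaction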
Peroxisome proliferator-activated receptor gamma (Homo sapiens), sequence (P37231 whole entry, looked up, the tested form may be a part): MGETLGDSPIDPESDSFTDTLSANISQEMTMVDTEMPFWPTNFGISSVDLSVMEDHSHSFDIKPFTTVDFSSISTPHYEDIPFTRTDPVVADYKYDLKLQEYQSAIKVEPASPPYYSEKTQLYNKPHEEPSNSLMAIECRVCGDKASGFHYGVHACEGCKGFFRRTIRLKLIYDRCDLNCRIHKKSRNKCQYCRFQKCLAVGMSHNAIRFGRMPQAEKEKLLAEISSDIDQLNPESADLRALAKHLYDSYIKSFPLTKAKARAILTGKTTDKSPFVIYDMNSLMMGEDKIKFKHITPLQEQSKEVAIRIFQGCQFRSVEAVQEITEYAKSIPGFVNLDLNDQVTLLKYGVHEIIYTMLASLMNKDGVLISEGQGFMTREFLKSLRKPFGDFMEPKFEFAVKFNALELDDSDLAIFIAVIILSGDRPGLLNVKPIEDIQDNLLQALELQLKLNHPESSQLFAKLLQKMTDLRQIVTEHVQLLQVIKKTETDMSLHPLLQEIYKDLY
Outline: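 Protein-fragment complementation in HEK293T: Venus YFP halves (residues 1-158, 159-239, mutated to IFP1/IFP2) fused to PPARg/SRC-1. 8 h exposure; N/C ratio at 488 nm; DMSO negative control.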

[7] = biological target: Peroxisome proliferator-activated receptor gamma (Homo sapiens) (UniProt P37231); test: OT_PPARg_PPARgSRC1_1440: Odyssey Thera (OT) 24-hour Protein-Complementation Assay for Peroxisome Proliferator-activated Receptor Gamma/ SRC-1 Co-activator (AID 2283388);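 further: nuclear to cytoplasmic ratio of reconstituted Venus YFP fluorescence in fixed imaged cells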
Outline: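 Readout: nuclear-to-cytoplasmic 488 nm fluorescence ratio, ≥350 cells per image, 8 images per well, after 24 h compound exposure of HEK293T expressing PPARg/SRC-1 split-YFP fusions. Activity fitted in positive direction against DMSO.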

[8] = read-out: Tumor necrosis factor receptor superfamily member 6 (Homo sapiens) (UniProt P25445); test: LTEA_HepaRG_FAS: Life Technologies and Expression Analysis (LTEA) Assay for Fas cell surface death receptor (FAS) using HepaRG (AID 2283447; active means hit-call score of the fitted dose curve at least 0.9, where 1 is the maximum; inactive means score below 0.9); settings: mRNA level, 48 h; actives raise or lower the signal
Outline: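 Differentiated human HepaRG cells, pre-cultured 48 h, were exposed in duplicate for 48 h to 8-point half-log concentrations (top 100 uM, 0.5% DMSO) in serum-free induction medium; FAS mRNA measured by qRT-PCR, normalized to ACTB/GAPDH/POLR2A, bidirectional fit versus DMSO.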

[9] = biological target: Estrogen receptor beta (Homo sapiens) (UniProt Q92731); test: OT_ER_ERbERb_1440: Odyssey Thera (OT) 24-hour HEK293T Protein-Complementation Assay for Estrogen Receptor-beta/-beta Homodimer (AID 2283380);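 further: fluorescence gain from ER beta LBD homodimer complementation read by laser scanning cytometry; scored as signal increase over DMSO baseline for both agonists and antagonists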
Estrogen receptor beta (Homo sapiens), sequence (Q92731 whole entry, looked up, the tested form may be a part): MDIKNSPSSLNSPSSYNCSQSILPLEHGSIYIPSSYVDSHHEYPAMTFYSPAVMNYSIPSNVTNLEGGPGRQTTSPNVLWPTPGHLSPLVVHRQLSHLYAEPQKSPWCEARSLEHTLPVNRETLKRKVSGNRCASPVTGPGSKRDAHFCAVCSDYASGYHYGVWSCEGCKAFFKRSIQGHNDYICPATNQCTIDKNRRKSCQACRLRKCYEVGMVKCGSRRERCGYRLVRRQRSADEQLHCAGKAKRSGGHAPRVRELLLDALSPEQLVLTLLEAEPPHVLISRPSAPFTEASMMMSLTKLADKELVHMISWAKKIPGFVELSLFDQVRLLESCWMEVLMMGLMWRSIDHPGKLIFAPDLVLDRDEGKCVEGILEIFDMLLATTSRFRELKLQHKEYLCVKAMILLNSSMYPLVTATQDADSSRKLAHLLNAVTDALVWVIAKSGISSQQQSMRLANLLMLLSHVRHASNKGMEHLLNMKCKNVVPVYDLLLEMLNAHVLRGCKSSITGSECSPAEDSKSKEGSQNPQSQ
Outline: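 HEK293T cells stably expressing human ER-beta LBD (aa 310-547) PCA homodimer pair, dosed 24 h; formaldehyde-fixed, Draq5-stained. Readout: increase in nuclear (agonist) or nuclear plus cytoplasmic (antagonist) fluorescence intensity versus DMSO, gain-of-signal fitting.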

[10] = biological target: Estrogen receptor (Homo sapiens) (UniProt P03372); test: OT_ERa_GFPERaERE_0480: Odyssey Thera (OT) 8-hour HeLa Transcription Induction Assay for Estrogen Receptor (AID 2283381; active means hit-call score of the fitted dose curve at least 0.9, where 1 is the maximum; inactive means score below 0.9)
Outline: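 GFP-ERE reporter, HeLa, 8 h exposure. Readout: fluorescence microscopy, high-content image analysis. Fit direction positive vs DMSO negative control.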

[11] = CEETOX_H295R_OHPREG: CeeTox H295R High-throughput Steroidogenesis Assay for OH-Pregnenolone (OHPREG) (AID 2283434; active means hit-call score of the fitted dose curve at least 0.9, where 1 is the maximum; inactive means score below 0.9); settings: actives raise or lower the signal
Outline: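 Readout: HPLC-MS/MS of 17alpha-hydroxypregnenolone in medium after 48 h chemical exposure of H295R cells pretreated with forskolin. Values fitted bidirectionally relative to DMSO; chemicals reducing viability to 20–70% were retested after 10-fold dilution.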

[12] = CEETOX_H295R_OHPROG: CeeTox H295R High-throughput Steroidogenesis Assay for OH-Progesterone (OHPROG) (AID 2283435; active means hit-call score of the fitted dose curve at least 0.9, where 1 is the maximum; inactive means score below 0.9;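 on AC50: 17alpha-hydroxyprogesterone secreted into medium measured by HPLC-MS/MS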); settings: actives raise or lower the signal
Outline: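 HPLC-MS/MS quantification of 17alpha-hydroxyprogesterone secreted by H295R cells after 48 h chemical exposure, following 48 h 10 uM forskolin prestimulation. Gain or loss of signal fitted relative to DMSO. Viability checked by MTT in the same wells.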

[13] = CEETOX_H295R_CORTIC: CeeTox H295R High-throughput Steroidogenesis Assay for Corticosterone (CORTIC) (AID 2283437; active means hit-call score of the fitted dose curve at least 0.9, where 1 is the maximum; inactive means score below 0.9;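 further: corticosterone secreted into medium quantified by mass spectrometry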); settings: actives raise or lower the signal
Outline: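 Steps: seed H295R, adhere overnight; 10 uM forskolin 48 h; replace with chemical (0.1% DMSO) 48 h; extract medium with MTBE; quantify corticosterone by HPLC-MS/MS; score bidirectionally vs DMSO.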

[14] = CEETOX_H295R_CORTISOL: CeeTox H295R High-throughput Steroidogenesis Assay for Cortisol (AID 2283438; active means hit-call score of the fitted dose curve at least 0.9, where 1 is the maximum; inactive means score below 0.9;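 further: cortisol secreted into medium quantified by LC-MS/MS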); settings: actives raise or lower the signal
Outline: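 Read-out: cortisol in culture medium by reverse-phase C18 HPLC with ESI-positive tandem MS, after MTBE liquid-liquid extraction. Cells: human adrenal H295R, forskolin-primed (10 uM, 48 h) before 48 h chemical exposure in 0.1% DMSO.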

[15] = CEETOX_H295R_DOC: CeeTox H295R High-throughput Steroidogenesis Assay for DOC (AID 2283439; active means hit-call score of the fitted dose curve at least 0.9, where 1 is the maximum; inactive means score below 0.9); settings: actives raise or lower the signal
Outline: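 Human adrenocortical H295R cells, passages up to 10, received 10 uM forskolin for 48 h before chemical addition. After another 48 h exposure in 0.1% DMSO, secreted DOC was measured by LC-MS/MS, with gain or loss fitted against DMSO controls.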

[16] = CEETOX_H295R_PROG: CeeTox H295R High-throughput Steroidogenesis Assay for Progesterone (PROG) (AID 2283442; active means hit-call score of the fitted dose curve at least 0.9, where 1 is the maximum; inactive means score below 0.9); settings: actives raise or lower the signal
Outline: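 Progesterone read-out: HPLC-MS/MS on MTBE extracts of conditioned medium after 48 h chemical exposure of forskolin-primed (10 uM, 48 h) H295R cells. Gain or loss of signal was fitted relative to DMSO baseline.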

[17] = CEETOX_H295R_ESTRADIOL: CeeTox H295R High-throughput Steroidogenesis Assay for Estradiol (AID 2283440; active means hit-call score of the fitted dose curve at least 0.9, where 1 is the maximum; inactive means score below 0.9;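 further: estradiol secreted into medium quantified by LC-MS/MS after dansyl derivatisation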); settings: actives raise or lower the signal
Outline: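 H295R, 48 h forskolin (10 uM) prestim → 48 h compound, 0.1% DMSO final. Estradiol in medium: MTBE extraction, dansyl chloride derivatization, LC-MS/MS. Fit bidirectional vs DMSO baseline; MTT viability in same wells.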

Measured: AC50

Cn1c(=O)c2[nH]cnc2n(C)c1=O
inactive: [1] | [2] | [3] | [4] | [5] | [6] | [7] | [8]

O=C(O)CO
inactive: [9] | [10] | [1] | [5] | [6] | [7]

O=C1CN(N=Cc2ccc([N+](=O)[O-])o2)C(=O)N1
inactive: [9] | [10] | [1] | [6] | [7] | [8]

CCCCCCCCN(C)C
inactive: [1] | [4] | [5] | [6] | [7] | [11] | [12] | [13] | [14] | [15] | [16] | [8]

Cc1nccn1-c1ccc(Sc2cccc(C3(C(N)=O)CCOCC3)c2)cc1
inactive: [1] | [4] | [5] | [6] | [7] | [8]
active: [9] 31.9 µM | [2] 4.07 µM | [3] 9.64 µM | [5] 50 µM

O=C(NO)C1(NS(=O)(=O)c2ccc(Oc3ccc(F)cc3)cc2)CCOCC1
inactive: [9] | [10] | [1] | [4] | [6] | [7] | [8]

CCCCCCOC(=O)CC(CC(=O)OCCCCCC)(OC(=O)CCC)C(=O)OCCCCCC
inactive: [9] | [10] | [1] | [4] | [6] | [7] | [8]

CNC(C)=O
inactive: [9] | [10] | [1] | [4] | [5] | [6] | [7] | [8]

CCCCCCCCCC
inactive: [9] | [1] | [2] | [3] | [4] | [5] | [6] | [7] | [8]

CC[C@H](C)C(=O)O[C@H]1C[C@H](O)C=C2C=C[C@H](C)[C@H](CC[C@@H](O)C[C@@H](O)CC(=O)O)[C@H]21
inactive: [9] | [1] | [4] | [5] | [6] | [7] | [14] | [17] | [8]
active: [11] 1.06 µM | [12] 5.55 µM | [13] 6.77 µM | [15] 2.7 µM | [16] 0.949 µM

Source: PubChem BioAssay (EPA / NIEHS)
